About 83,000 compounds went through this panel and 20% of them were active in at least one assay; those are over-represented in the sample as a whole.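 96-well plates, one dose, 48 hours. Percent growth reported; active if below 10.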 Activity calls are given as the source filed them.
Experiments:
Assay in all cases: NCI-60 one-dose screen, 48 h (100 = growth as untreated, 0 = no growth, -100 = all killed)
Settings in all cases: 10 µM unless noted
NCI-H23 lung = tested on: NCI-H23 lung
NCI-H226 lung = tested on: NCI-H226 lung
NCI-H322M lung = tested on: NCI-H322M lung
HOP-62 NSCLC = tested on: HOP-62 NSCLC
NCI-H460 lung = tested on: NCI-H460 lung
HOP-92 NSCLC = tested on: HOP-92 NSCLC
NCI-H522 lung = tested on: NCI-H522 lung
A549/ATCC NSCLC = tested on: A549/ATCC NSCLC
786-0 renal = tested on: 786-0 renal
COLO 205 colon = tested on: COLO 205 colon

Measured: growth

COc1ccc2c(c1)nc(NNC(=O)c1cnccn1)c1cccn12
active: NCI-H460 lung 7.94% | NCI-H522 lung 9.5% | COLO 205 colon 7.24%
inactive: NCI-H23 lung 33.4% | NCI-H226 lung 39.3% | NCI-H322M lung 28.5% | HOP-62 NSCLC 28.6% | HOP-92 NSCLC 64.3% | A549/ATCC NSCLC 24.6% | 786-0 renal 26.1%

O=C(O)CCC/C=C\C[C@H]1C=CC(=O)/C1=C/C[C@@H](O)CCc1cccc(C(F)(F)F)c1
active: NCI-H23 lung -22.1% | NCI-H226 lung -39.5% | HOP-62 NSCLC -31.9% | NCI-H460 lung -65.1% | HOP-92 NSCLC -20.6% | NCI-H522 lung -62.7% | A549/ATCC NSCLC -7.82% | 786-0 renal -31.3% | COLO 205 colon -38.1%
inactive: NCI-H322M lung 11.3%

O=C(/C=C/c1sc(Cl)nc1Cl)c1ccc(F)cc1
inactive: NCI-H23 lung 94% | NCI-H226 lung 96.4% | NCI-H322M lung 100% | HOP-62 NSCLC 95.6% | NCI-H460 lung 102% | HOP-92 NSCLC 96.9% | NCI-H522 lung 86.6% | A549/ATCC NSCLC 98.4% | 786-0 renal 95.8% | COLO 205 colon 75.6%

COc1ccc(-c2nn(C(=O)c3cc(OC)c(OC)c(OC)c3)c3cc(N)ccc23)cc1
active: NCI-H460 lung 9.14% | NCI-H522 lung -12.6% | 786-0 renal 6.94% | COLO 205 colon -60.3%
inactive: NCI-H23 lung 34.1% | NCI-H226 lung 28.9% | NCI-H322M lung 53.4% | HOP-62 NSCLC 30.1% | HOP-92 NSCLC 50.1% | A549/ATCC NSCLC 18.1%

Cc1onc2c(-c3ccccc3)n[nH]c(=O)c12
inactive: NCI-H23 lung 100% | NCI-H226 lung 110% | NCI-H322M lung 72.5% | HOP-62 NSCLC 90.2% | NCI-H460 lung 109% | HOP-92 NSCLC 52.3% | NCI-H522 lung 94.4% | A549/ATCC NSCLC 114% | 786-0 renal 95% | COLO 205 colon 146%

CCCCCCN1C(=O)/C(=c2\sc3n(c2=O)C2C(NN=3)N(CC)C(=O)N2CC)c2ccccc21 (stereo not given)
active: NCI-H226 lung -5.26% | HOP-62 NSCLC -1.75% | NCI-H460 lung -27.7% | NCI-H522 lung -28.7% | A549/ATCC NSCLC -47.6% | 786-0 renal -67.2% | COLO 205 colon 7.62%
inactive: NCI-H23 lung 25.6% | NCI-H322M lung 43.5% | HOP-92 NSCLC 37%

C=C1C(=O)O[C@H]2[C@H]1CC/C(COC(=O)CCSSCCC(=O)OC/C1=C/CC[C@@]3(C)O[C@H]3[C@H]3OC(=O)C(=C)[C@@H]3CC1)=C\CC[C@@]1(C)O[C@@H]21
active: HOP-92 NSCLC -57.7% | NCI-H522 lung -79.8% | 786-0 renal -70.9% | COLO 205 colon -72.5%
inactive: NCI-H23 lung 26.4% | NCI-H226 lung 78.1% | NCI-H322M lung 94.6% | HOP-62 NSCLC 72.3% | NCI-H460 lung 64% | A549/ATCC NSCLC 60.8%

Cc1cc2nc3ccc(N=Nc4ccc(N(C)C)cc4)cc3n(-c3ccccc3)c-2cc1=N
active: NCI-H23 lung -45.8% | NCI-H226 lung -81.3% | NCI-H322M lung -96.6% | HOP-62 NSCLC -55.9% | NCI-H460 lung -58.1% | HOP-92 NSCLC -70.3% | NCI-H522 lung -73.8% | A549/ATCC NSCLC -75.4% | 786-0 renal -61.9% | COLO 205 colon -86.8%

NCCOc1ncccc1/C=C1\C2C=CC=CC2C2C=CC(F)=CC12 (stereo not given)
inactive: NCI-H322M lung 64.5% | HOP-62 NSCLC 10.5% | HOP-92 NSCLC 28.9% | NCI-H522 lung 47.8% | COLO 205 colon 27.2%
active: NCI-H23 lung 2.79% | NCI-H226 lung -26.2% | NCI-H460 lung -22% | A549/ATCC NSCLC -56.5% | 786-0 renal 1.24%

c1cc2nc(-c3cn[nH]c3)c3c(c2cc1-c1cn[nH]c1)C1CCC3C1 (stereo not given)
inactive: NCI-H23 lung 53% | NCI-H226 lung 39.5% | NCI-H322M lung 75% | HOP-62 NSCLC 47.8% | NCI-H460 lung 54% | HOP-92 NSCLC 28% | NCI-H522 lung 75.1% | A549/ATCC NSCLC 74% | 786-0 renal 81.5% | COLO 205 colon 90.5%

N#C/C(=C\c1ccc(F)cc1)n1nc2cccc(F)c2n1
active: HOP-92 NSCLC 6.85% | NCI-H522 lung 8.28%
inactive: NCI-H23 lung 56.7% | NCI-H226 lung 97.6% | NCI-H322M lung 76.2% | HOP-62 NSCLC 76.3% | NCI-H460 lung 39.2% | A549/ATCC NSCLC 78.7% | 786-0 renal 67.3% | COLO 205 colon 67.1%

CCOC(=O)CC1C(COC(=O)NC)OC(n2cnc3c(NC(=O)Nc4ccccc4)ncnc32)C1O[Si](C)(C)C(C)(C)C (stereo not given)
inactive: NCI-H23 lung 81% | NCI-H226 lung 55.5% | NCI-H322M lung 91.1% | HOP-62 NSCLC 77.4% | NCI-H460 lung 13.2% | HOP-92 NSCLC 62.1% | NCI-H522 lung 45.3% | A549/ATCC NSCLC 51.3% | 786-0 renal 72.5% | COLO 205 colon 67.4%

NCCCNc1nc2ccccc2c2c(=O)c3cc(F)cc(F)c3sc12
active: NCI-H460 lung -75.1% | 786-0 renal -88.8%
inactive: NCI-H23 lung 84% | NCI-H226 lung 92.5% | NCI-H322M lung 84.5% | HOP-62 NSCLC 78.9% | HOP-92 NSCLC 36% | NCI-H522 lung 92.7% | A549/ATCC NSCLC 78.1% | COLO 205 colon 63.6%

CN(C)c1ccc(/C=N\Nc2cc(=O)[nH]c3ccc(Cl)cc23)cc1
inactive: NCI-H23 lung 82.8% | NCI-H226 lung 75% | NCI-H322M lung 99.2% | HOP-62 NSCLC 91.8% | NCI-H460 lung 102% | HOP-92 NSCLC 82.2% | NCI-H522 lung 86.1% | A549/ATCC NSCLC 96.6% | 786-0 renal 102% | COLO 205 colon 112%

O=[N+]([O-])c1ccc(Oc2nc(Nc3ccc(O[C@H]4CO[C@H]5[C@@H]4OC[C@@H]5O)c(Cl)c3)ncc2F)c(Cl)c1
active: HOP-92 NSCLC -7.77% | NCI-H522 lung 8.06%
inactive: NCI-H23 lung 25.7% | NCI-H226 lung 19.5% | NCI-H322M lung 29.9% | HOP-62 NSCLC 23.2% | NCI-H460 lung 22.7% | A549/ATCC NSCLC 40% | 786-0 renal 21.4% | COLO 205 colon 33.3%

Cc1ccc2nc(NC(=O)CSc3nc(Cl)c(C#N)c(-c4ccccc4)n3)sc2c1
inactive: NCI-H23 lung 97.9% | NCI-H226 lung 107% | NCI-H322M lung 101% | HOP-62 NSCLC 102% | NCI-H460 lung 106% | HOP-92 NSCLC 95% | NCI-H522 lung 86.9% | A549/ATCC NSCLC 98.6% | 786-0 renal 103% | COLO 205 colon 110%

COc1cc(C(=O)/C=C/c2c(Cl)nc3sccn23)cc(OC)c1OC
inactive: NCI-H23 lung 91.8% | NCI-H226 lung 92% | NCI-H322M lung 77.3% | HOP-62 NSCLC 83.3% | NCI-H460 lung 87.1% | HOP-92 NSCLC 57.3% | NCI-H522 lung 61.8% | A549/ATCC NSCLC 83% | 786-0 renal 91.6% | COLO 205 colon 104%

Nc1nc2ccccc2c2c(=O)c3cc(F)ccc3sc12
inactive: NCI-H23 lung 87.3% | NCI-H226 lung 94.5% | NCI-H322M lung 99.2% | HOP-62 NSCLC 108% | NCI-H460 lung 103% | HOP-92 NSCLC 80.8% | NCI-H522 lung 98.1% | A549/ATCC NSCLC 104% | 786-0 renal 97.4% | COLO 205 colon 110%

c1ccc(-c2nc3nonc3nc2-c2ccccc2)cc1
inactive: NCI-H23 lung 52.4% | NCI-H226 lung 69.2% | NCI-H322M lung 81.7% | HOP-62 NSCLC 79% | NCI-H460 lung 62.8% | HOP-92 NSCLC 78% | NCI-H522 lung 49.2% | A549/ATCC NSCLC 76.7% | 786-0 renal 73.8% | COLO 205 colon 82.6%

CCCCNC(=O)Oc1ccc(/C(=C(\C)c2ccc(Cl)cc2)c2ccc(OCCN3CCCCC3)cc2)cc1
inactive: NCI-H23 lung 78.8% | NCI-H226 lung 99.1% | NCI-H322M lung 94.8% | HOP-62 NSCLC 78.6% | NCI-H460 lung 85.9% | HOP-92 NSCLC 64.5% | NCI-H522 lung 85.2% | A549/ATCC NSCLC 63.8% | 786-0 renal 63.2% | COLO 205 colon 69.2%

CN1CCN(Cc2ccc(NC(=O)c3ccc(C(C)(C)C)c(C#Cc4cnc5cccnn45)c3)cc2C(F)(F)F)CC1
inactive: NCI-H226 lung 48.5% | HOP-92 NSCLC 23.9%
active: NCI-H23 lung -65.1% | NCI-H322M lung -29.6% | HOP-62 NSCLC -73.1% | NCI-H460 lung -52.7% | NCI-H522 lung -73.5% | A549/ATCC NSCLC -76.8% | 786-0 renal -85.4% | COLO 205 colon -70.1%

COc1cc(/C=C2\C(=O)Nc3ccc(Br)cc32)cc(OC)c1OC
inactive: NCI-H23 lung 63.5% | NCI-H226 lung 77.1% | NCI-H322M lung 76.1% | HOP-62 NSCLC 85.2% | NCI-H460 lung 73.3% | HOP-92 NSCLC 48.2% | NCI-H522 lung 47% | 786-0 renal 84.9% | COLO 205 colon 70.8%
active: A549/ATCC NSCLC -4.21%

COc1cc(/C=N/NC(=O)c2ccc(C)nc2)cc(OC)c1OC
inactive: NCI-H23 lung 102% | NCI-H226 lung 85.1% | NCI-H322M lung 90.5% | HOP-62 NSCLC 105% | NCI-H460 lung 103% | HOP-92 NSCLC 90.5% | NCI-H522 lung 91.7% | A549/ATCC NSCLC 90.9% | 786-0 renal 34% | COLO 205 colon 108%

O=C1CSC(c2c(Cl)cccc2Cl)N1c1nc(Cl)cc(=O)[nH]1 (stereo not given)
inactive: NCI-H23 lung 104% | NCI-H226 lung 99.8% | NCI-H322M lung 177% | HOP-62 NSCLC 95.8% | NCI-H460 lung 101% | HOP-92 NSCLC 65% | NCI-H522 lung 75.8% | A549/ATCC NSCLC 103% | 786-0 renal 90.7% | COLO 205 colon 111%

O=C(Nc1ccc(OS(=O)(=O)c2ccc(F)cc2)cc1)c1ccc(Cl)cc1
inactive: NCI-H23 lung 94% | NCI-H226 lung 99.5% | NCI-H322M lung 92.6% | HOP-62 NSCLC 101% | NCI-H460 lung 101% | HOP-92 NSCLC 101% | NCI-H522 lung 83.6% | A549/ATCC NSCLC 94.1% | 786-0 renal 104% | COLO 205 colon 114%
